Compound activity from PubChem.
Only some compounds are listed: those with a hit (about 2.3% of all), similar ones and a draw of the others.
MCL1-BIM inh = MCL1-BIM-BH3 interaction inhibition (human). Q07820. GST-MCL1 / FITC-Bim-BH3 fluorescence polarization. inhibition, % at 10.9 µM. hit rate 0.68% among 320,000;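 active = inhibition above the mean inhibition of all tested compounds plus 3 SD, set per campaign, cut at about 40% in these data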;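 also: higher means more loss of mP so more displacement of Bim peptide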
GLD-1 TGE inh = GLD-1-TGE RNA interaction inhibition (C. elegans) | Q17339 | hit rate 0.44% among 320,000 | purified GLD-1 + fluorescein TGE RNA, fluorescence polarization | inhibition, % at 5.96 µM;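 active = percent inhibition above a per-plate cutoff, the plate mean of test compounds plus 3 SD, cut at about 30% in these data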
Target sequence (Q17339 whole entry, looked up): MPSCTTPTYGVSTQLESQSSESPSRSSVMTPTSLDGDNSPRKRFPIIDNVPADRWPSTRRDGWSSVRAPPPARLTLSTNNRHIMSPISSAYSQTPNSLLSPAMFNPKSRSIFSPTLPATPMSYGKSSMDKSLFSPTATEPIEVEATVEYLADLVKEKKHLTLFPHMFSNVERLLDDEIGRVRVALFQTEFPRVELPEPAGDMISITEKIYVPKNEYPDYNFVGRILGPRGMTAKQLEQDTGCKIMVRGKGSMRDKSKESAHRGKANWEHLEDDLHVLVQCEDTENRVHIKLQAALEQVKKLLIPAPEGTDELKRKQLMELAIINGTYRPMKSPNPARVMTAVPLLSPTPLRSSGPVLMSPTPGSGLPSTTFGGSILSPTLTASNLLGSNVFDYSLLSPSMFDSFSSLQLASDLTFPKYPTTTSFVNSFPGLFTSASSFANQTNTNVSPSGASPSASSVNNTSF
Mcl1-Noxa inh = Mcl-1/Noxa interaction inhibition | TR-FRET Mcl-1/Noxa peptide binding, 2 h | Q07820 | AID 1022 | hit rate 1.5% among 220,000 | inhibition, % at 21.7 µM;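 active = compounds that cut the protein-peptide binding signal by more than 50% relative to plate controls in a single-dose test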;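 also: His-tagged Mcl-1 with rhodamine Noxa BH3 peptide and terbium anti-His antibody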
Mcl-1 Bim block = disrupts Bim peptide binding to human Mcl-1. Q07820. Bead-based flow cytometry, Bim peptide-Mcl-1 binding. inhibition, % at 10 µM. hit rate 0.1% among 190,000. AID 1009; in the data active = inhibition above about 40%
Mcl1-Bid inh = disrupts binding of human Mcl-1 to Bid peptide | Q07820 | TR-FRET Mcl-1/Bid-Dy647 peptide binding, 1536-well | inhibition, % at 21.7 µM | hit rate 0.97% among 220,000 | AID 1021;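 active = compounds that cut the binding signal by more than half at the single screening dose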;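 also: His-tagged Mcl-1 with europium anti-His antibody binding Bid BH3 peptide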
Bcl-xL primary = blocks human Bcl-xL binding to Bim BH3 peptide; Q07817; GST-Bcl-xL / FITC-Bim BH3 peptide fluorescence polarization; inhibition, % at 10.9 µM; hit rate 0.7% among 320,000; AID 2129;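 active = inhibition above the mean of all tested compounds plus 3 SD, cutoff set per campaign, cut at about 30% in these data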;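 also: inhibitors lower millipolarization by displacing the labeled peptide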
Numbers stand for hits; n = inactive; x = not tested or not shown.

SMILES | MCL1-BIM inh | GLD-1 TGE inh | Mcl1-Noxa inh | Mcl-1 Bim block | Mcl1-Bid inh | Bcl-xL primary
O=[N+]([O-])c1ccc(N2CCN(c3ccccn3)CC2)c(Cl)c1 | n | n | x | x | x | n
COc1ccc(C(=O)N2CCCN(C)CC2)cc1S(=O)(=O)N(C)Cc1ccccc1 | n | n | x | x | x | n
Cc1cc2nn(-c3cccc4ccccc34)nc2cc1N | n | n | n | n | n | n
Cc1ccc(C2C(/C=C3/SC(=S)NC3=O)=C(c3cccs3)Oc3ccccc32)cc1 (centres undefined) | n | n | 90 | n | n | n
COc1ccc(C(=O)CC(SCC(NC(C)=O)C(=O)O)c2ccc(Cl)cc2)cc1OC (centres undefined) | n | n | x | x | x | n
O=C(Nc1ccc(CCC(=O)N2CCCC2)cc1)c1ncn[nH]1 | n | n | n | n | 95.5 | n
COc1cc(/C=N/N(C)c2ccccc2)ccc1O | n | n | 56 | n | n | n
CCOc1cc(C2CC(=O)N3CN(C4CCCCC4)CSC3=C2C#N)ccc1O (centres undefined) | n | n | 57 | n | n | n
Cc1cc(C(=O)CN2CCN(CC(=O)Nc3cccc(F)c3)CC2)c(C)n1C1CC1 | n | n | x | x | x | n
COc1ccc(-n2c(SCC(=O)O)nc3sc4c(c3c2=O)CCCC4)cc1 | n | n | x | x | x | n
Cc1ccccc1N1CCN(C2CCCN(C(=O)CCn3cnnn3)C2)CC1 (centres undefined) | n | n | x | x | x | n
Cc1cccc(NC(=O)C(Cc2ccccc2)c2nn[nH]n2)c1C (centres undefined) | n | n | x | x | x | n
COc1ccccc1N1N=C(c2ccc([N+](=O)[O-])cc2)CC1c1ccccc1 (centres undefined) | n | n | x | x | x | 56.4
CCOC(=O)c1c(NS(=O)(=O)c2ccc(Br)cc2)sc2c1CCC2 | n | n | 51 | n | n | n
Cc1ccc(C(=O)N/N=C\c2ccc(-c3ccc(Cl)cc3)o2)cn1 | n | n | n | x | n | n
CC(=O)NC1=C(NC2CCS(=O)(=O)C2)C(=O)c2ccccc2C1=O (centres undefined) | n | n | 94.3 | n | n | n
COc1ccc(-c2ccc(-c3noc(-c4ccccc4F)n3)c(OC)n2)cc1 | x | x | x | n | 55.6 | x
COCCCOc1ccnc(CS(=O)c2nc3ccccc3[nH]2)c1C (centres undefined) | n | n | x | x | x | n
COc1cc(/C=C2/C(C)=C(C#N)c3nc(N)c(C#N)c(C)c32)ccc1OCC(=O)O | n | n | n | n | n | 31.3
COc1cc(C2Nc3ccc4ccccc4c3C3=C2C(=O)CC(C)(C)C3)ccc1OC(C)C(=O)O (centres undefined) | n | n | x | x | x | n
CCN(CC)S(=O)(=O)c1cc(NC(=O)Cn2ncc(Cl)c(Cl)c2=O)ccc1C | n | n | 77.6 | x | n | n
CCN(CC)c1ccc(NC(=O)COC(=O)/C=C/c2nc3ccccc3s2)cc1 | n | n | 56 | n | n | n
COc1cccc(Sc2ccccc2/C=N/NC(N)=O)c1 | n | n | n | n | n | n
Cc1cc(C(=O)O)ccc1-c1ccc(/C=C2\NC(=O)N(Cc3ccccc3Cl)C2=O)o1 | n | n | 60.6 | n | n | n
CCN(C(=O)Cn1ccc(C(F)(F)F)n1)c1c(N)n(Cc2ccccc2)c(=O)[nH]c1=O | n | n | x | x | x | n
SMILES | MCL1-BIM inh | GLD-1 TGE inh | Mcl1-Noxa inh | Mcl-1 Bim block | Mcl1-Bid inh | Bcl-xL primary
O=C(/C=C/c1cccc2ccccc12)N1CCOCC1 | n | n | n | x | n | n
Cc1cccc(N(CC(=O)NC2CCCC2)C(=O)c2cc3cc4cccc(C)c4nc3s2)c1C | n | n | n | n | 67.3 | n
N#Cc1c(Cl)nsc1NN | n | n | n | n | n | n
CC(C)(C)NCCOCCOc1ccccc1-c1ccccc1 | n | n | n | n | 56 | n
CCC(=O)Nc1ccc(C(=O)Cn2ncc(Cl)c(Cl)c2=O)cc1 | n | n | n | x | n | n
Cc1nc(-c2ccccn2)sc1C(=O)Nc1ccc(F)cc1F | n | n | n | n | n | n
COc1ccccc1/C=C(\NC(=O)c1ccccc1)C(=O)NCc1ccco1 | n | n | x | x | x | n
CCc1ccc(CNC(=O)CCc2cn(C)c3ccccc23)cc1 | n | n | x | x | x | n
OCCN1CCN(C(c2cccs2)c2ccc3cccnc3c2O)CC1 (centres undefined) | x | x | 95.1 | n | 82.3 | x
Cc1ccc(N2CC(C(=O)Nc3ccc(N(C)C)cc3)CC2=O)cc1C (centres undefined) | n | n | 75.2 | n | n | n
COc1ccc(NC(=S)NNc2ccc(S(=O)(=O)Nc3ccccc3C(=O)O)cc2[N+](=O)[O-])cc1 | n | n | 88 | x | 73 | n
COc1cccc(CNC(=O)c2ccccc2-c2ccccc2)c1 | n | n | x | x | x | n
CC1=NOC(=O)/C1=C\c1ccc(-c2ccc(Cl)cc2Cl)o1 | x | x | 87 | n | 88 | x
NC(=O)c1c(N)sc2c1CCC2 | x | x | n | n | n | x
Cc1cc(C)c(S(=O)(=O)NC2CCN(Cc3ccccc3)CC2)c(C)c1 | n | n | n | x | n | n
Cc1cccc(NC(=O)C2CCN(S(=O)(=O)c3cccc4nonc34)CC2)c1 | n | n | x | x | x | n
C#CCOCCOCCOCCNc1nc(N2CCN(C(=O)[C@H](CCC(=O)O)n3cc([C@@H](N)[C@H](C)CC)nn3)CC2)nc(N2CCN(C(=O)[C@H](CCC(=O)O)n3cc([C@@H](N)CC(N)=O)nn3)CC2)n1 | x | n | x | x | x | x
COc1ccc(-c2csc3nc(-c4cccnc4)nc(Cl)c23)cc1OC | n | n | 58 | n | n | n
CC(=O)Nc1ccc(S(=O)(=O)N(C#N)c2nc(C)cc(C)n2)cc1 | n | n | x | x | x | n
Nc1cc2nn(-c3ccccc3)nc2cc1Cl | x | x | 66 | n | n | x
S=c1nc(-c2cccc(Cl)c2)[nH][nH]1 | n | n | n | n | n | n
CN(CC(=O)O/N=C(\N)c1ccc([N+](=O)[O-])cc1)S(=O)(=O)c1ccccc1 | n | n | 83 | 95 | n | n
O=C(NCCN1CCOCC1)c1cc(Cl)ccc1[N+](=O)[O-] | n | n | n | 73 | n | n
N=c1n(Cc2ccccc2)c2ccccc2n1CC(O)COc1ccccc1 (centres undefined) | n | n | n | n | 64 | n
COc1ccc2c(c1)OCC1=C2CCC2(C)C(=O)CC=C12 (centres undefined) | n | 39 | n | n | n | 40
SMILES | MCL1-BIM inh | GLD-1 TGE inh | Mcl1-Noxa inh | Mcl-1 Bim block | Mcl1-Bid inh | Bcl-xL primary
CCCN1C(=O)/C(=C/c2c(N3CCNC(=O)C3CC(=O)OC)nc3c(C)cccn3c2=O)SC1=S (centres undefined) | x | x | n | x | n | x
Cc1ccc(CNS(=O)(=O)c2c(C)[nH]c(C)c2C(=O)N2CCCCC2)cc1 | n | n | x | x | x | n
Cc1oc2cc(O)ccc2c(=O)c1-c1cnn(-c2ccccc2)c1 | n | n | n | n | n | n
CN(C)c1ccc(/C=C/c2cccc[n+]2[O-])cc1 | n | n | n | x | n | 30.9
Cc1cccc(N=Cc2cc3c(cc2[N+](=O)[O-])OCO3)c1 | n | n | n | n | n | n
O=C(COC(=O)c1ccc(NS(=O)(=O)c2cccs2)cc1)Nc1nc2c(F)c(F)c(F)cc2s1 | x | x | 70.9 | n | n | x
